According to PubChem BioAssay (NCATS):
Records with an inconclusive call do not appear. The source made the active and inactive calls. Unless noted, calls come from the whole dose curve.

Experiments:
[1] = AP1 Signaling Pathway (AID 357; active = well fitted curve in either direction with a large enough effect, not every such curve was filed as active;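 note: ME-180 reporter cells stimulated with EGF at its EC50 level; % is set by controls: 0 for no effect and ±100 for the full control effect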); settings: ME-180 AP-1-bla reporter, EGF-induced, beta-lactamase ratio, 5 h; at 7.69 µM (top of the series) unless noted
In short: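 A ratiometric CCF4 readout (405 nm excitation; 460 and 530 nm emission) quantified AP-1-driven beta-lactamase in ME-180 cells after 5 h with compound and EC50 EGF; AC50 values were derived for activators and inhibitors.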

[2] = molecular target: Cytochrome P450 1A2 (Homo sapiens) (UniProt P05177); test: p450-cyp1a2 (AID 410); settings: recombinant CYP1A2, luciferin-ME demethylation, luminescence; series mostly up to 57 µM; note: potency is the fitted concentration of half-maximal effect;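 for activity change, negative = inhibition: -100% = full effect of reference inhibitor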
In short: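 Inhibition was calculated relative to 57 uM furafylline (full inhibition). The reaction used human CYP1A2 at 20nM with Luciferin-ME at its Km, 100uM, driven by an NADPH-regenerating system for 60 min at room temperature.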

[3] = NFAT Signaling Pathway (AID 444; active = well fitted curve in either direction with a large enough effect, not every such curve was filed as active;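 note: carbachol stimulus at about its EC50 of 1 µM final; % is set by controls: 0 for no effect and ±100 for the full control effect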); settings: Jurkat NFAT-bla M1, carbachol, beta-lactamase ratio, 5 h; at 7.69 µM (top of the series) unless noted
In short: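 Read-out: CCF4 FRET ratio (460 nm/530 nm) after 1 h RT dye loading, used for %activity and AC50 from titration series. Cells: Jurkat NFAT-β-lactamase/M1 line, treated with compound plus 1 uM carbachol for 5 h, 37 °C.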

[4] = Stat Signaling Pathway (AID 446; active = well fitted curve in either direction with a large enough effect, not every such curve was filed as active;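 note: ME-180 cervical cancer cells given 40 pM IL-6 alongside compound; SIE-controlled beta-lactamase reporter measured as 460/530 nm FRET emission ratio; % is set by controls: 0 for no effect and ±100 for the full control effect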); settings: ME-180 SIE beta-lactamase reporter, IL-6 stimulated, 5 h; at 7.69 µM (top of the series) unless noted
In short: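 IL-6/STAT signaling read in ME-180 cells via an SIE beta-lactamase reporter. Stimulus was 40 pM IL-6 (its AC50) for 5 hrs, so both activation and inhibition register.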

[5] = molecular target: Glucocorticoid receptor (Homo sapiens) (UniProt P04150); test: GR-EFC Redistribution (AID 451); settings: CHO-K1 GR-EFC translocation, beta-gal luminescence, 2 h; note: potency is the fitted concentration of half-maximal effect
In short: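 Translocation of GR-ED fusion to nuclear EA restores b-gal, read by luminescence after 1 h room-temperature detection. Engineered CHO-K1 biosensor cells, 1,000/well, exposed 2 h at 37 C to titrations up to 46 uM final.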

[6] = molecular target: Mitogen-activated protein kinase 10 (Mus musculus) (UniProt Q61831); test: JNK3 AlphaScreen Assay (AID 530; active = well fitted curve in either direction with a large enough effect, not every such curve was filed as active;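 note: kinase came from lysate of stimulated human HepG2 cells; signal reports phosphorylation of biotinylated GST-cJun 1-79 at Ser73 with 10 µM ATP; % is set by controls: 0 for no effect and ±100 for the full control effect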); settings: JNK3 lysate, c-Jun phosphorylation; series mostly up to 57.1 µM
In short: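 Room-temperature AlphaScreen kinase assay; pre-activated HepG2 lysate as JNK3 source, biotin-GST-cJun(1-79) substrate, 10 uM ATP, compound 15 min preincubation.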

[7] = molecular target: Cytochrome P450 3A4 (Homo sapiens) (UniProt P08684); test: qHTS Assay for Activators of Cytochrome P450 3A4 (AID 885; active = well fitted curve in the direction sought with a large enough effect; an effect the other way counts as inactive or inconclusive; note: nearly all actives have a fitted effect of over 65% in size); settings: recombinant CYP3A4, Luciferin-PPXE luminescence, 60 min; series mostly up to 57.1 µM
In short: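 Quantitative HTS format: compounds preincubated with 20nM human CYP3A4 and Luciferin-PPXE substrate at KM, reaction started by NADPH regeneration, stopped after 60 min, luciferase luminescence read 20 min later.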

[8] = qHTS Assay for Lipid Storage Modulators (AID 1519); settings: Drosophila S3 cells, BODIPY lipid droplet/cell ratio, laser cytometry, cells loaded with oleic acid; for activity change, negative = inhibition: at 57.5 µM (top of the series)
In short: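 Cells seeded at 5,000 per well were treated with compounds over a concentration series and loaded with oleic acid (400 uM, as added). Lipid droplet fluorescence (488 nm excitation, 500-530 nm channel) was read by laser-scanning cytometry and normalized to 20 uM Triacsin C.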

[9] = Primary qHTS for small molecule stabilizers of the endoplasmic reticulum resident proteome: Secreted ER Calcium Modulated Protein (SERCaMP) assay (AID 1508630; active = well fitted curve in the direction sought with a large enough effect; an effect the other way counts as inactive or inconclusive; note: % is set by controls: 0 for no effect and ±100 for the full control effect); settings: SH-SY5Y GLuc-SERCaMP (Gaussia luciferase released on ER calcium loss) secretion, thapsigargin, luminescence; series mostly up to 38.4 µM
In short: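 GLuc-SERCaMP-expressing SH-SY5Y cells, pretreated 16 h with compound, are challenged with thapsigargin to empty ER calcium stores; after 4 h, coelenterazine is added directly to the medium and luminescence is imaged.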

[10] = molecular target: Lysosomal acid glucosylceramidase (Homo sapiens) (UniProt P04062); test: Glucocerebrosidase-p2 (AID 348; in the data active = potency below about 10 µM; note: potency is the fitted concentration of half-maximal effect); settings: purified GBA, blue fluorogenic substrate, 40 min
In short: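 Compounds titrated from 0.6 nM upwards against 0.2 nM enzyme in pH 5.9 citric acid/KH2PO4, taurocholate, tween-20; blue fluorogenic substrate 80 uM, 40 min room temperature, stopped and read Ex 365/Em 440 for AC50.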

[11] = molecular target: 3',5'-cyclic-AMP phosphodiesterase 4B (Homo sapiens) (UniProt Q07343); test: qHTS Assay for Inhibitors of PDE-IV (AID 607; active = well fitted activation curve with a large enough effect in the main read-out, with a control signal flat, not every such curve was filed as active; note: % of control where 0% means no effect); settings: HEK293 ACTOne CNG channel cells, membrane potential fluorescence; series mostly up to 22.9 µM
In short: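 Live HEK293 cells with a modified cyclic nucleotide-gated (CNG) channel report intracellular cAMP via membrane-potential dye fluorescence (ex 535/em 590 nm). Endogenous PDE-IV was targeted. Compounds were tested at up to 22.9 uM final; RO 20-1724 100 uM served as control.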

[12] = molecular target: Cytochrome P450 2D6 (Homo sapiens) (UniProt P10635); test: qHTS Assay for Inhibitors and Substrates of Cytochrome P450 2D6 (AID 891; active = well fitted curve in the direction sought with a large enough effect; an effect the other way counts as inactive or inconclusive; note: potency is the fitted concentration of half-maximal effect; nearly all actives have a fitted effect of over 60% in size); settings: recombinant CYP2D6, luciferin-ME EGE luminescence; series mostly up to 57.1 µM
In short: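 Human CYP2D6 (5 nM) with 30 uM Luciferin-ME EGE (at Km) in 100 mM KPO4, compound preincubated 10 min, then NADPH regeneration system for 60 min at room temperature. Luciferin read by luminescence; normalized to 1.43 uM quinidine.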

[13] = molecular target: Cytochrome P450 3A4 (Homo sapiens) (UniProt P08684); test: qHTS Assay for Inhibitors and Substrates of Cytochrome P450 3A4 (AID 884; active = well fitted curve in the direction sought with a large enough effect; an effect the other way counts as inactive or inconclusive; note: % is set by controls: 0 for no effect and ±100 for the full control effect; nearly all actives have a fitted effect of over 50% in size); settings: recombinant CYP3A4, Luciferin-PPXE luminescence; series mostly up to 57.1 µM
In short: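 20 nM human CYP3A4 with 25 uM Luciferin-PPXE (at KM) in 200 mM KPO4, preincubated 10 min with compound; NADPH regeneration started a 60 min RT reaction. Luciferin detected by luminescence, normalized to 57 uM ketoconazole as full inhibition.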

[14] = molecular target: Glucocorticoid receptor (Homo sapiens) (UniProt P04150); test: GR-GFP Redistribution (AID 450;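 active = compounds whose dose series gives a full or clear partial fitted curve of increased nuclear translocation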; note: potency is the fitted concentration of half-maximal effect); settings: U2OS GR-GFP nuclear translocation, laser cytometry, 2 h
[15] = molecular target: Cytochrome P450 2C19 (Homo sapiens) (UniProt P33261); test: qHTS Assay for Inhibitors and Substrates of Cytochrome P450 2C19 (AID 899; active = well fitted curve in the direction sought with a large enough effect; an effect the other way counts as inactive or inconclusive; note: potency is the fitted concentration of half-maximal effect; nearly all actives have a fitted effect of over 60% in size); settings: recombinant CYP2C19, luciferin-H EGE luminescence; series mostly up to 57.1 µM
In short: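 Reactions contain 5nM enzyme, 10uM Luciferin-H EGE (KM) and 50mM KPO4; compound preincubates 10 min at 37C, NADPH regeneration starts turnover for 60 min. Luminescence after detection reagent gives activity.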

[16] = Confirmation and Secondary Assay for Modulators of Hemoglobin Beta Chain Splicing at IVS2 654 locus (AID 910; active = well fitted curve in the direction sought with a large enough effect; an effect the other way counts as inactive or inconclusive;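 note: HeLa cells stably carrying EGFP split by mutant beta-globin IVS2-654 intron; % of control where 0% means no effect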); settings: HeLa EGFP-654 splicing reporter, GFP fluorescence, 48 h; series mostly up to 38.3 µM
In short: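 Readout: per-well total peak green fluorescence (488 nm ex, 500–520 nm em) from objects 5–250 µm, reflecting correct splicing of an EGFP-654 reporter. Compounds were applied for 2 days at 37 °C to overnight-plated HeLa EGFP-654 cells; controls were DMSO and 500 nM IVS2-654 PNA.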

[17] = qHTS Assay for Identification of Small Molecule Agonists for Hypoxia Response Element Signaling Pathway (AID 914; active = well fitted activation curve with a large enough effect in the signal ratio, with a control signal flat, not every such curve was filed as active; the % refers to the signal ratio; note: potency is the fitted concentration of half-maximal effect); settings: ME-180 (cervical carcinoma) HRE-bla reporter, beta-lactamase ratio, CoCl2, 17 h; activation: stronger effect = higher value
In short: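 HRE-bla ME-180 cells with beta-lactamase reporter under hypoxia response element, compounds with EC50 CoCl2 for 17 hours at 37 C. CCF4 substrate, 460nm/530nm emission ratio gave %Activity; AC50 from titration series.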

[18] = Confirmation and Secondary Assay for Modulators of Hemoglobin Beta Chain Splicing at IVS2 705 locus (AID 930; active = well fitted curve in the direction sought with a large enough effect; an effect the other way counts as inactive or inconclusive;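 note: HeLa cells stably expressing the EGFP-705 splicing reporter; GFP fluorescence per well restored by corrected splicing of the IVS2-705 intron in EGFP; % of control where 0% means no effect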); settings: HeLa EGFP-705 splicing reporter, GFP fluorescence, 48 h; series mostly up to 38.3 µM
In short: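 HeLa cells stably carrying EGFP interrupted by mutant beta-globin intron 2 (IVS2-705) treated 2 days at 37C with compound; 500 nM antisense PNA as control. Correct splicing read as total peak GFP intensity per well by laser-scanning cytometry.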

[19] = molecular target: Ubiquitin carboxyl-terminal hydrolase 1 (Homo sapiens) (UniProt O94782); test: Inhibitors of USP1/UAF1: Pilot qHTS (AID 504865; active = well fitted curve in the direction sought with a large enough effect; an effect the other way counts as inactive or inconclusive;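 note: rhodamine fluorescence freed from ubiquitin-rhodamine substrate followed over time; top concentration of the series differs between compounds; % is set by controls: 0 for no effect and ±100 for the full control effect; nearly all actives have a fitted effect of over 35% in size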); settings: purified USP1/UAF1, Ub-rhodamine cleavage fluorescence; series mostly up to 54.9 µM
In short: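 Deubiquitinase activity followed as kinetic rhodamine fluorescence release from 150 nM Ub-Rho. 1 nM USP1/UAF1 with compound, after 15 min room-temperature preincubation, in HEPES pH 7.8 buffer containing TCEP, EDTA, BSA and Tween-20.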

[20] = measured here: cell count channel max response
[21] = measured here: lipid channel max response

Cytochrome P450 3A4 (Homo sapiens), sequence (P08684 whole entry, looked up): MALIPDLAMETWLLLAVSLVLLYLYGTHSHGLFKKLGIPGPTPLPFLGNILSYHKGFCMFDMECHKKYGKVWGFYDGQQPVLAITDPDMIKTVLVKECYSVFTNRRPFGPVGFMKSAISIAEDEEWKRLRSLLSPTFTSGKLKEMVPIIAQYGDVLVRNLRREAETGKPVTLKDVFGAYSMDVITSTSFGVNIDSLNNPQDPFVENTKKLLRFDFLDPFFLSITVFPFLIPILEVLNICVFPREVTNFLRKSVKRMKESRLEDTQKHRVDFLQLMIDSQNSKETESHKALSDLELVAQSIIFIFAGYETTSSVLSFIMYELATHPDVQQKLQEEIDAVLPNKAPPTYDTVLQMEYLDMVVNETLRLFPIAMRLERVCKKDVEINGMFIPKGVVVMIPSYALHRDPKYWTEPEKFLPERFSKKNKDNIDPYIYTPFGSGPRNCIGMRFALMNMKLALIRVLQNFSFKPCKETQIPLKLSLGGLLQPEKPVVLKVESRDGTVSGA
Glucocorticoid receptor (Homo sapiens), sequence (P04150 whole entry, looked up, the tested form may be a part): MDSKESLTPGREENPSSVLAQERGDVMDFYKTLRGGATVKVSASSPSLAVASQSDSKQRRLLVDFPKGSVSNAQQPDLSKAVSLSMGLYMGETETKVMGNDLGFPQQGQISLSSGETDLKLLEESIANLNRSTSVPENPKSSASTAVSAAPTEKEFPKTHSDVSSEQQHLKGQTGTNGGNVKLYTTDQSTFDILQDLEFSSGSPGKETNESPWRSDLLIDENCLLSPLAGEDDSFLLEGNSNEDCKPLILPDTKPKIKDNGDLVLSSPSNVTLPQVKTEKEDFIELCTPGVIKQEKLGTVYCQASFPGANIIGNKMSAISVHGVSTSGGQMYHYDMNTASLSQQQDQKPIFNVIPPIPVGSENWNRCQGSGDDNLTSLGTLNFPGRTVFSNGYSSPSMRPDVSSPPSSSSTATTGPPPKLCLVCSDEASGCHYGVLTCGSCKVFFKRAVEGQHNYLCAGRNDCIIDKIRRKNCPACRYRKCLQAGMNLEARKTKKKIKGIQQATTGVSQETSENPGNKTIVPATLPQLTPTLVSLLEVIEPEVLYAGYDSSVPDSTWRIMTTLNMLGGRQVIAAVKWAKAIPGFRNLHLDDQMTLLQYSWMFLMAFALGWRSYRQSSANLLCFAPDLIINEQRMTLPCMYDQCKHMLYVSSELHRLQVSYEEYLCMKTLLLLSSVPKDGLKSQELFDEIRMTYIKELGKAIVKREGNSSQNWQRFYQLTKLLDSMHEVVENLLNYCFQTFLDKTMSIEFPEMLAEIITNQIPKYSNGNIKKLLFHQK
Lysosomal acid glucosylceramidase (Homo sapiens), sequence (P04062 whole entry, looked up): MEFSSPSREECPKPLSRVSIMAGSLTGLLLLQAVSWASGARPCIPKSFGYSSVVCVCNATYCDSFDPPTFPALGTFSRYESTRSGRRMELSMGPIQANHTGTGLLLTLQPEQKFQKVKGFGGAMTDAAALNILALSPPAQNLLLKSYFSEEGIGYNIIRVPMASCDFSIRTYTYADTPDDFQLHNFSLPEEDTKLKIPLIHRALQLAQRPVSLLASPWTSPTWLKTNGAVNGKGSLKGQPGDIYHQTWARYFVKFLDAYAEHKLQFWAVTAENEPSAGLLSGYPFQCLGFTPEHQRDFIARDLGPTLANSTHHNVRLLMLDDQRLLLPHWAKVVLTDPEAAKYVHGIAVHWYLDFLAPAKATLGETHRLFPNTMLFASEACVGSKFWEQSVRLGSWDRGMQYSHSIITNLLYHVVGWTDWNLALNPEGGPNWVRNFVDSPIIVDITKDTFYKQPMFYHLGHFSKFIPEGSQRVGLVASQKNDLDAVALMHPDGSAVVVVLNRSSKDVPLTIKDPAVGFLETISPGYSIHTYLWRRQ
3',5'-cyclic-AMP phosphodiesterase 4B (Homo sapiens), sequence (Q07343 whole entry, looked up): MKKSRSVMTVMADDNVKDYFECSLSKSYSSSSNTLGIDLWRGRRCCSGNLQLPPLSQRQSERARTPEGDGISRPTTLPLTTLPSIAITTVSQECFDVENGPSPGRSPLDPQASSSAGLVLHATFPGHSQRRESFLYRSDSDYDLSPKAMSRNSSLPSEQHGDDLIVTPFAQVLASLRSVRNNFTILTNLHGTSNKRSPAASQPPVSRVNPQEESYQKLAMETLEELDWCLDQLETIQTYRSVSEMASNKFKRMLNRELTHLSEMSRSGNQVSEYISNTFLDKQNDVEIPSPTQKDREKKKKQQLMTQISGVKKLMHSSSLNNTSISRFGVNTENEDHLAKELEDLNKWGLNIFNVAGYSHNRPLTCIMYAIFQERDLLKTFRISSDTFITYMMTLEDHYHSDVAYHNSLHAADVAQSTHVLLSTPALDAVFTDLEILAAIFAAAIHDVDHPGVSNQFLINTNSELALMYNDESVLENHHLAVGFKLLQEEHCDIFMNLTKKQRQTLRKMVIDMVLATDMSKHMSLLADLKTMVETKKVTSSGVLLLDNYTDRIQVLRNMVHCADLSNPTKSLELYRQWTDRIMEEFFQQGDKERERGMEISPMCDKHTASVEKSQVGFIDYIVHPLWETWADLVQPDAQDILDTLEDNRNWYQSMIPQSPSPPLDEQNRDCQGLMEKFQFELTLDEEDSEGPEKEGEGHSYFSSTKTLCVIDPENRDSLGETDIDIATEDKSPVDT
Cytochrome P450 1A2 (Homo sapiens), sequence (P05177 whole entry, looked up): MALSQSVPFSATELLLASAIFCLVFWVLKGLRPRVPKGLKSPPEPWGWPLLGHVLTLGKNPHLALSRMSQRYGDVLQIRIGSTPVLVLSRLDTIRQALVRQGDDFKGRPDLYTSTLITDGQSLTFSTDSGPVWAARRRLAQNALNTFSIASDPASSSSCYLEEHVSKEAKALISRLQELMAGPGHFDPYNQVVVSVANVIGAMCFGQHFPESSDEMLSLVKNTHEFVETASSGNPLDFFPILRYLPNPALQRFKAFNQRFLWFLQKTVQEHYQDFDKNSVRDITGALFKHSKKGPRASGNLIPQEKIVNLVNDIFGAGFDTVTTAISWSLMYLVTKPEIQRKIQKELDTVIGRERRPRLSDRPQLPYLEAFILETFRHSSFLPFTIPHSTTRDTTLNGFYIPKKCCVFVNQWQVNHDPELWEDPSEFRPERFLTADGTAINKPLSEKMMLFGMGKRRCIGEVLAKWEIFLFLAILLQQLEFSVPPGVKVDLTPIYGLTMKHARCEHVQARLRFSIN
Cytochrome P450 2D6 (Homo sapiens), sequence (P10635 whole entry, looked up): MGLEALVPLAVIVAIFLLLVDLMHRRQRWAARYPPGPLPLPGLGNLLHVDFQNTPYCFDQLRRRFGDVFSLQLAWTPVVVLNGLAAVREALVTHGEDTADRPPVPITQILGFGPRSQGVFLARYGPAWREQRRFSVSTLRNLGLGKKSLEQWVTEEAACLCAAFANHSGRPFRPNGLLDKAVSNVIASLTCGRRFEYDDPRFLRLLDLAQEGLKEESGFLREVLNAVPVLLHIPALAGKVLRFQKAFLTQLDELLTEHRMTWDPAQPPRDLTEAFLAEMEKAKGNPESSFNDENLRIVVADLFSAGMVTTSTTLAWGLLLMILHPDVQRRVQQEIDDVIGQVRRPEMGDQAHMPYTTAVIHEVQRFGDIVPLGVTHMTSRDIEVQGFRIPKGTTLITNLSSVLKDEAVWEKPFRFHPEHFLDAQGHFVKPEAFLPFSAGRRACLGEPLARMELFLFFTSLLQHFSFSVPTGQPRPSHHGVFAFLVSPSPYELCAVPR
Ubiquitin carboxyl-terminal hydrolase 1 (Homo sapiens), sequence (O94782 whole entry, looked up): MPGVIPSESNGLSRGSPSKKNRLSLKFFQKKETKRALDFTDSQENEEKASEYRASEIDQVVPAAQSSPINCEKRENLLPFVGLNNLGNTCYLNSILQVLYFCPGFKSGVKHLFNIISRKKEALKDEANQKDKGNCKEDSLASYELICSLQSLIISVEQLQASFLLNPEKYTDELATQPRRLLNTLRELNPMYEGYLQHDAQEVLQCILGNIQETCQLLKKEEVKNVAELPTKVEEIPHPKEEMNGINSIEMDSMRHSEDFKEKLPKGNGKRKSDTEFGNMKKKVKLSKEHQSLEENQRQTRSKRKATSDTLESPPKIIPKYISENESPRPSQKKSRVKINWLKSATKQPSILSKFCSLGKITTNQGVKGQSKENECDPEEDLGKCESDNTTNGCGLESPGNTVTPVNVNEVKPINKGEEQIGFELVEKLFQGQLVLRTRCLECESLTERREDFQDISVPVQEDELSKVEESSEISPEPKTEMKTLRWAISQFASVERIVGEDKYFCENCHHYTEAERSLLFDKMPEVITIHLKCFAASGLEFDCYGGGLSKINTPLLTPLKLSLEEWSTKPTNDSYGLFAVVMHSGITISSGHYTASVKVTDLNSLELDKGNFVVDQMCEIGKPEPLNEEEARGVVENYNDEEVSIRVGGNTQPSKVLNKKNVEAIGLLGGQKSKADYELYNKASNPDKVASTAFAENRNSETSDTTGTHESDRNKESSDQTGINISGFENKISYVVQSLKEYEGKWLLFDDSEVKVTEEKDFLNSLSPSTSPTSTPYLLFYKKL
Cytochrome P450 2C19 (Homo sapiens), sequence (P33261 whole entry, looked up): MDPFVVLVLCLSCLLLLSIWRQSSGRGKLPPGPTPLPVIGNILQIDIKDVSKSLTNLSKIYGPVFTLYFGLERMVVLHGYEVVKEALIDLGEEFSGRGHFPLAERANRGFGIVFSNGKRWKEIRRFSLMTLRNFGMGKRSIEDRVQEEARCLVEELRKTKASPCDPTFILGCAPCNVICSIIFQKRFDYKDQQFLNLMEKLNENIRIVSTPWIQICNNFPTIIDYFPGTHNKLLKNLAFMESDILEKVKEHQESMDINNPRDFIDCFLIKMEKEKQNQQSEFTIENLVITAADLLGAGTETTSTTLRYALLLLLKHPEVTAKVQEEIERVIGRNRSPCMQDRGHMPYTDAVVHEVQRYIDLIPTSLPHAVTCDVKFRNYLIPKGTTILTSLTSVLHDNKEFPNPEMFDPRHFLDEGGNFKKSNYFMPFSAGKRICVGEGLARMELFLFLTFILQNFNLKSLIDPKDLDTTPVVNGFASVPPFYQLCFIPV

For `CC(=O)N1CCC[C@@]2(CCN(Cc3nccs3)C2)C1`, the activity change, negative = inhibition [1] was 1.66% (inactive), the Potency [2] was “inactive” and the activity change, negative = inhibition [3] was 8.54% (inactive). The activity, negative = inhibition [4] was 4.24% (inactive), the Potency [5] was > 46 µM (inactive) and the Potency [6] was “inactive”. The Potency [7] was “inactive”, the activity change, negative = inhibition [8] was 6.81% (inactive) and the max response [8, 20] was 16.2%. The max response [8, 21] was 26.9% and the outcome [9] was “inactive”.
For `COc1ccccc1CN1CCCC2(CCN(C(=O)c3ccco3)CC2)C1`, the Potency [10] was > 11.4 µM (inactive), the Potency [2] was “inactive” and the activity, negative = inhibition [4] was -1.13% (inactive). The Potency [5] was > 46 µM (inactive), the Potency [6] was “inactive” and the Potency [11] was “inactive”. The Potency [7] was “inactive”, the Potency [12] was 2.51 µM (active) and the activity change, negative = inhibition [8] was 2.54% (inactive). For the same compound, the max response [8, 20] was 5.74%, the max response [8, 21] was 11.8% and the outcome [9] was “inactive”.
With `O=C(c1cccc(F)c1)N1CCC2(CC1)CCN(c1ccncc1)CC2` the Potency [10] was > 11.4 µM (inactive), the Potency [5] was > 46 µM (inactive) and the Potency [6] was “inactive”. For the same compound, the Potency [13] was “inactive”, the activity change, negative = inhibition [8] was -0.521% (inactive) and the max response [8, 20] was -17.2%. For the same compound, the max response [8, 21] was -16.4% and the outcome [9] was “inactive”.
In the case of `Cc1noc(C)c1-c1ccc2ncnc(N(C)Cc3ccco3)c2c1`, the Potency [10] is reported as > 11.4 µM (inactive), the Potency [2] is reported as 2.51 µM (active) and the Potency [14] is reported as > 46 µM (inactive). For the same compound, the Potency [5] was > 46 µM (inactive), the Potency [6] was “inactive” and the Potency [7] was “inactive”. The Potency [15] was 5.01 µM (active), the Potency [16] was “inactive” and the Potency [17] was 1.58 µM (active). For the same compound, the outcome [18] was “inactive”, the activity change, negative = inhibition [8] was 2.4% (inactive) and the max response [8, 20] was 23.8%. The max response [8, 21] was 25.4%, the Potency [19] was “inactive” and the outcome [9] was “inactive”.
With `CCNc1ncc2nc(-c3ccc(OC)cc3)c(=O)n(Cc3cccc(OC)c3)c2n1` the Potency [10] was > 11.4 µM (inactive), the Potency [2] was 15.8 µM (active) and the Potency [14] was > 9.22 µM (inactive). For the same compound, the Potency [5] was > 46 µM (inactive), the Potency [6] was “inactive” and the Potency [7] was “inactive”. The activity change, negative = inhibition [8] was -12% (inactive), the max response [8, 20] was -21.5% and the max response [8, 21] was -29.7%. For the same compound, the outcome [9] was “inactive”.
For `COc1ccc(-n2c(=O)c(-c3cccs3)nc3cnc(N4CCNCC4)nc32)cc1`, the Potency [10] was > 11.4 µM (inactive), the Potency [2] was 5.01 µM (active) and the Potency [14] was > 9.22 µM (inactive). The Potency [5] was > 46 µM (inactive), the Potency [6] was “inactive” and the Potency [11] was “inactive”. The Potency [7] was “inactive”, the activity change, negative = inhibition [8] was 2.69% (inactive) and the max response [8, 20] was 3.53%. The max response [8, 21] was 6.61% and the outcome [9] was “inactive”.
For `COCC(=O)N1CCC2(CC1)CCN(c1ccccc1)CC2`, the Potency [10] was > 11.4 µM (inactive), the activity change, negative = inhibition [3] was 15.9% (inactive) and the activity, negative = inhibition [4] was -2.7% (inactive). The Potency [5] was > 46 µM (inactive), the Potency [6] was “inactive” and the Potency [11] was “inactive”. The activity change, negative = inhibition [8] was -1.96% (inactive), the max response [8, 20] was 4.08% and the max response [8, 21] was 3.97%. For the same compound, the outcome [9] was “inactive”.
With `COc1ccc(Oc2ncc3nc(-c4ccc(OC)cc4)c(=O)n(CCC#N)c3n2)cc1` the Potency [10] was > 11.4 µM (inactive), the activity change, negative = inhibition [3] was 7.68% (inactive) and the activity, negative = inhibition [4] was 2.86% (inactive). The Potency [14] was > 9.22 µM (inactive), the Potency [5] was > 46 µM (inactive) and the Potency [6] was “inactive”. For the same compound, the Potency [11] was “inactive”, the activity change, negative = inhibition [8] was -1.07% (inactive) and the max response [8, 20] was 17.2%. The max response [8, 21] was 21% and the outcome [9] was “inactive”.
